# “And” between values parts separate entries of the source, which are not always exact repeats. Equal entries are not always repeated. The source made the active and inactive calls.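 How the source made its calls, unless noted: active means compounds whose cell count with miR-34 switched on is under 0.7 times the count with it off; inactive means the rest.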
# Tests used:
# [1] = hESC survival regulators, cell-based (AID 493140; call rule not given here;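 further: cells exposed to compounds for four days before counting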); conditions: human embryonic stem cell survival screen; stronger effect = higher value
# [2] = liver-stage malaria parasite growth inhibition, primary screen, cell-based, HepG2, luciferase luminescence, HepG2 viability (AID 624349; in the data active means parasite load remaining mostly below about 12%, no sharp cut-off; inactive means mostly above about 10%;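 further: 100% = mean of DMSO negative control wells on the same plate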); conditions: P. berghei liver stage in HepG2, luciferase luminescence, concentration not given here; parasite load remaining: stronger effect = lower value; viability: measured here: HepG2 viability without parasites
# [3] = stimulators of nuclear beta-catenin in C2C12, primary screen, imaging, WNT3A-conditioned medium, mouse C2C12, NPC library (AID 1117326; in the data active means nuclear beta-catenin stimulation mostly above about 4.2%, no sharp cut-off; inactive means mostly below about 10%); conditions: stronger effect = higher value
# [4] = stimulators of insulin release from INS-1E, primary screen, cell-based, 5 mM glucose, NPC library (AID 1117329;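 active means compound raises insulin release from rat beta cells at 5 mM glucose, no numeric limit stated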); conditions: rat INS-1E insulin secretion, at 10 µM, stronger effect = higher value
# [5] = growth inhibition of GSK3B-pretreated HCT116 cells – cell-based, CellTiter-Glo, 0.2 to 20 µM (AID 1117336;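 active means compounds lowering colon cancer cell viability after pretreatment blocking the GSK3B kinase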); conditions: HCT116 viability after GSK3B inhibitor, at 20 µM, stronger effect = higher value
# [6] = inhibition of endothelial tube formation, primary screen, imaging, VEGF stimulated, CD31 staining, tube area, NPC library (AID 1117340;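 active means compound that reduces growth-factor-driven endothelial tube area in a mixed cell culture, no cutoff stated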); conditions: VEGF-stimulated ADSC/ECFC co-culture, at 10 µM, stronger effect = higher value
# [7] = glucagon-like peptide 1 release enhancers, primary assay, NCI-H716 cell line, NPC library (AID 1117341;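 active means compound raises GLP1 secretion from the human gut endocrine cells, with no numeric limit stated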); conditions: NCI-H716 cells, at 10 µM, stronger effect = higher value
# [8] = HCT116 colon cancer cell growth inhibition, primary screen, CellTiter-Glo luminescence, NPC library (AID 1117342;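 active means compounds that lower survival of HCT116 colon cancer cells in the luminescence readout, no numeric limit stated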); conditions: at 20 µM (top of the series)
# [9] = CellTiter-Glo luminescent readout of SW480 viability loss, NPC library primary (AID 1117343;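 active means compounds that lower viability of the colon cancer cells in the luminescence readout, with no numeric limit stated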); conditions: CellTiter-Glo luminescence; at 20 µM (top of the series) unless noted
# [10] = decreased DLD-1 cellular survival, CellTiter-Glo luminescent readout, NPC compound collection, primary HTS (AID 1117346;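 active means compounds that lower survival of DLD-1 colon cancer cells in the luminescence readout, no cutoff given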); conditions: DLD-1 viability, CellTiter-Glo luminescence; at 20 µM (top of the series)
# [11] = differential killing of epithelial or mesenchymal cells, primary screen, imaging, PC-3E GFP, TEM4-18 mCherry, co-culture (AID 1345086;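 active means compounds killing one labelled cell type while sparing the other, by normalised counts and ratio limits, not self-fluorescent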;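 on all read-outs here: cells exposed to compound for 72 h before imaging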;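 on red/green cell ratio (normalised): normalised mesenchymal count divided by normalised epithelial count so high means epithelial killing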); conditions: imaging cell counts, at 1 µM; for red/green cell ratio (normalised): actives lie on both sides, counts scaled to control wells, 1 = unselective
# [12] = sensitizers of A549 cells to miR-34 induction, primary screen, imaging, A549 dox-inducible miR-34, nuclei and caspase counts (AID 1347080); conditions: A549 miR-34 inducible, Hoechst nuclei count, 48 h
# [13] = survival rescue of mitochondrial mutant cells in low glucose, primary screen, MELAS cybrids, Rieske KO mouse fibroblasts, CellTiter-Glo (AID 1508586;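 active means mean z-score across replicates of 1.96 or higher in either the MELAS or the Rieske mutant cell line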;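 further: z relative to plate mean and SD of compound and empty wells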)
# [14] = biological target: NAD(+) hydrolase SARM1 (Homo sapiens) (UniProt Q6SZW1); test: SARM1 TIR NADase inhibitors, cell lysate, NAD-Glo luminescence (AID 1508614;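 active means compound whose remaining NAD level is above about 45 nM, limit read from the data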); conditions: SAM-TIR HEK293T lysate NADase, at 1 µM, stronger effect = higher value
# [15] = measured here: epithelial PC-3E GFP cell survival
# [16] = measured here: mesenchymal TEM4-18 mCherry cell survival
# [17] = stronger effect = lower value, cell number ratio, induced over uninduced
# [18] = measured here: relative caspase fold change +Dox/-Dox
# [19] = measured here: total cells with miR-34 induction, stronger effect = lower value
# [20] = measured here: total cells without miR-34 induction
# [21] = MELAS cybrid survival, CellTiter-Glo 48 h, stronger effect = higher value
# [22] = Rieske KO mouse fibroblast survival, CellTiter-Glo 72 h
# Sequence of NAD(+) hydrolase SARM1 (Homo sapiens) (Q6SZW1 whole entry, looked up): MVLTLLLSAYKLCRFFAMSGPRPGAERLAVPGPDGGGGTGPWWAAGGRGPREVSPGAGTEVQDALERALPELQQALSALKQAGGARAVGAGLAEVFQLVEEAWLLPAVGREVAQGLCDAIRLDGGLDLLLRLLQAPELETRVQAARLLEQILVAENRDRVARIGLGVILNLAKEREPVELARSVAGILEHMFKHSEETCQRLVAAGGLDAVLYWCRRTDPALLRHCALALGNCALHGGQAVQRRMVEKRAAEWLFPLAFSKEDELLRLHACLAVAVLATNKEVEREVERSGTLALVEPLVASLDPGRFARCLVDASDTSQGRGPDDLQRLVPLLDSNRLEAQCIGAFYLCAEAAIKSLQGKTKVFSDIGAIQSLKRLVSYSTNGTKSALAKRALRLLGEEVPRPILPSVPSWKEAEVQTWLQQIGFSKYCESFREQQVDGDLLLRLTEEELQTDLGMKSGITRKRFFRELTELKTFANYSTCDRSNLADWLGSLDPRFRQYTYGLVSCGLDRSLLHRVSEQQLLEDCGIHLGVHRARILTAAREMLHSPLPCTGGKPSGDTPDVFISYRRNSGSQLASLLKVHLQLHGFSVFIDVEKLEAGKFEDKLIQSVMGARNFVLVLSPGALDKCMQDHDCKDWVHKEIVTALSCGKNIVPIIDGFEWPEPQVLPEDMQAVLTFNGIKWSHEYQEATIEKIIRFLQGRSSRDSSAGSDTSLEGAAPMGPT
smiles,measurement,setting,value
Cc1cc2c(cc1S(N)(=O)=O)S(=O)(=O)CCC2,survival,[1],26.1 (inactive)
same,parasite load remaining,[2],38.3% (inactive) and 103% (inactive)
same,viability,[2],50.2% and 93.9%
same,nuclear beta-catenin stimulation,[3]; at 10 µM,-0.4% (inactive)
same,nuclear beta-catenin stimulation,"[3]; stimulation, at 2 µM",1%
same,insulin secretion stimulation,[4],1.4% (inactive)
same,viability decrease,[5],-10.3% (inactive)
same,tube area decrease,[6],3.5% (inactive)
same,GLP1 secretion stimulation,[7],-0.7% (inactive)
same,inhibition of viability,[8],-0.03% (inactive)
same,viability decrease (inhibition),[9],3.2% (inactive)
same,viability decrease (inhibition),[10],-1.8% (inactive)
same,red/green cell ratio (normalised),[11],0.91 (inactive)
same,normalised cell number,[11]; [15],0.86
same,normalised cell number,[11]; [16],0.78
same,fold change,[12]; [17],0.932 (inactive)
same,fold change,[12]; [18],1.01
same,cell count,[12]; [19],8570
same,cell count,[12]; [20],9200
same,z-score,[13]; [21],-0.881 (inactive)
same,z-score,[13]; [22],0.124
same,remaining NAD,[14],10 nM (inactive)
O=C1OC(CN2CCOCC2)CN1/N=C/c1ccc([N+](=O)[O-])o1 (centres undefined),parasite load remaining,[2],37.8% (inactive)
same,viability,[2],89.8%
same,nuclear beta-catenin stimulation,[3]; at 10 µM,1.3% (inactive)
same,nuclear beta-catenin stimulation,"[3]; stimulation, at 2 µM",3.6%
same,insulin secretion stimulation,[4],-1.4% (inactive)
same,viability decrease,[5],31.8% (inactive)
same,tube area decrease,[6],-4.4% (inactive)
same,GLP1 secretion stimulation,[7],-0.3% (inactive)
same,inhibition of viability,[8],24.6% (inactive)
same,viability decrease (inhibition),[9],22% (inactive)
same,viability decrease (inhibition),[10],-32.5% (inactive)
same,red/green cell ratio (normalised),[11],1.05 (inactive)
same,normalised cell number,[11]; [15],1.05
same,normalised cell number,[11]; [16],1.1
same,fold change,[12]; [17],0.949 (inactive) and 0.857 (inactive)
same,fold change,[12]; [18],0.904 and 1.34
same,cell count,[12]; [19],8490 and 8240
same,cell count,[12]; [20],8940 and 9610
same,z-score,[13]; [21],-1.3 (inactive)
same,z-score,[13]; [22],-1.11
same,remaining NAD,[14],10 nM (inactive)
CC(O)C(=O)O (centres undefined),nuclear beta-catenin stimulation,[3]; at 10 µM,2.5% (inactive)
same,nuclear beta-catenin stimulation,"[3]; stimulation, at 2 µM",3%
same,insulin secretion stimulation,[4],-0.6% (inactive)
same,viability decrease,[5],-5.3% (inactive)
same,tube area decrease,[6],8.4% (inactive)
same,GLP1 secretion stimulation,[7],3.4% (inactive)
same,inhibition of viability,[8],2.73% (inactive)
same,viability decrease (inhibition),[9],-11.7% (inactive)
same,viability decrease (inhibition),[10],-8.5% (inactive)
same,red/green cell ratio (normalised),[11],1.08 (inactive)
same,normalised cell number,[11]; [15],1.05
same,normalised cell number,[11]; [16],1.14
same,fold change,[12]; [17],0.885 (inactive)
same,fold change,[12]; [18],0.852
same,cell count,[12]; [19],8900
same,cell count,[12]; [20],10100
same,remaining NAD,[14],10 nM (inactive)
O=C(O)Cc1ccc(-c2ccccc2)cc1,survival,[1],7.67 (inactive)
same,parasite load remaining,[2],98.2% (inactive)
same,viability,[2],99.7%
same,nuclear beta-catenin stimulation,[3]; at 10 µM,-0.4% (inactive)
same,nuclear beta-catenin stimulation,"[3]; stimulation, at 2 µM",0.3%
same,insulin secretion stimulation,[4],-1.1% (inactive)
same,viability decrease,[5],-34.7% (inactive)
same,tube area decrease,[6],6.9% (inactive)
same,GLP1 secretion stimulation,[7],1.7% (inactive)
same,inhibition of viability,[8],2.33% (inactive)
same,viability decrease (inhibition),[9],7.7% (inactive)
same,viability decrease (inhibition),[10],-10.7% (inactive)
same,red/green cell ratio (normalised),[11],0.72 (inactive)
same,normalised cell number,[11]; [15],1.44
same,normalised cell number,[11]; [16],1.04
same,fold change,[12]; [17],0.915 (inactive)
same,fold change,[12]; [18],1.39
same,cell count,[12]; [19],9920
same,cell count,[12]; [20],10800
same,z-score,[13]; [21],0.702 (inactive)
same,z-score,[13]; [22],-0.122
same,remaining NAD,[14],10 nM (inactive)
CCCCOCCOCCOCc1cc2c(cc1CCC)OCO2,nuclear beta-catenin stimulation,[3]; at 10 µM,0.2% (inactive)
same,nuclear beta-catenin stimulation,"[3]; stimulation, at 2 µM",1.7%
same,insulin secretion stimulation,[4],1.3% (inactive)
same,viability decrease,[5],-13.9% (inactive)
same,tube area decrease,[6],-2.7% (inactive)
same,GLP1 secretion stimulation,[7],-2.6% (inactive)
same,inhibition of viability,[8],24.7% (inactive)
same,viability decrease (inhibition),[9],11.6% (inactive)
same,viability decrease (inhibition),[10],14.4% (inactive)
same,red/green cell ratio (normalised),[11],0.78 (inactive)
same,normalised cell number,[11]; [15],1.28
same,normalised cell number,[11]; [16],1
same,fold change,[12]; [17],0.878 (inactive)
same,fold change,[12]; [18],0.573
same,cell count,[12]; [19],7660
same,cell count,[12]; [20],8730
same,remaining NAD,[14],10 nM (inactive)
CCC1NC(=O)c2cc(S(N)(=O)=O)c(Cl)cc2N1 (centres undefined),survival,[1],5.17 (inactive)
same,parasite load remaining,[2],89.6% (inactive)
same,viability,[2],77.9%
same,nuclear beta-catenin stimulation,[3]; at 10 µM,1.2% (inactive)
same,nuclear beta-catenin stimulation,"[3]; stimulation, at 2 µM",2.9%
same,insulin secretion stimulation,[4],-1.7% (inactive)
same,viability decrease,[5],-8.4% (inactive)
same,tube area decrease,[6],2.1% (inactive)
same,GLP1 secretion stimulation,[7],8.6% (inactive)
same,inhibition of viability,[8],-5.7% (inactive)
same,viability decrease (inhibition),[9],-10.9% (active)
same,viability decrease (inhibition),[10],-14% (inactive)
same,red/green cell ratio (normalised),[11],0.98 (inactive)
same,normalised cell number,[11]; [15],1.22
same,normalised cell number,[11]; [16],1.2
same,fold change,[12]; [17],0.92 (inactive)
same,fold change,[12]; [18],0.404
same,cell count,[12]; [19],8110
same,cell count,[12]; [20],8810
same,z-score,[13]; [21],-1.3 (inactive)
same,z-score,[13]; [22],-1.37
same,remaining NAD,[14],10 nM (inactive)
[O-][n+]1cccc(CO)c1,nuclear beta-catenin stimulation,[3]; at 10 µM,-0.4% (inactive)
same,nuclear beta-catenin stimulation,"[3]; stimulation, at 2 µM",0.6%
same,insulin secretion stimulation,[4],2.1% (inactive)
same,viability decrease,[5],-35% (inactive)
same,tube area decrease,[6],18.7% (inactive)
same,GLP1 secretion stimulation,[7],-4.1% (inactive)
same,inhibition of viability,[8],1.43% (inactive)
same,viability decrease (inhibition),[9],-11.9% (inactive)
same,viability decrease (inhibition),[10],-6% (inactive)
same,red/green cell ratio (normalised),[11],0.9 (inactive)
same,normalised cell number,[11]; [15],1.13
same,normalised cell number,[11]; [16],1.02
same,fold change,[12]; [17],0.861 (inactive)
same,fold change,[12]; [18],0.917
same,cell count,[12]; [19],7710
same,cell count,[12]; [20],8950
same,remaining NAD,[14],10 nM (inactive)
Cc1ncc(CSSCc2cnc(C)c(O)c2CO)c(CO)c1O,nuclear beta-catenin stimulation,[3]; at 10 µM,0.2% (inactive)
same,nuclear beta-catenin stimulation,"[3]; stimulation, at 2 µM",-2.2%
same,insulin secretion stimulation,[4],1.7% (inactive)
same,viability decrease,[5],4.2% (inactive)
same,tube area decrease,[6],-25.7% (inactive)
same,GLP1 secretion stimulation,[7],6.7% (inactive)
same,inhibition of viability,[8],14.3% (inactive)
same,viability decrease (inhibition),[9],6.1% (inactive)
same,viability decrease (inhibition),[10],15.6% (inactive)
same,red/green cell ratio (normalised),[11],0.89 (inactive)
same,normalised cell number,[11]; [15],1.03
same,normalised cell number,[11]; [16],0.92
same,fold change,[12]; [17],0.95 (inactive)
same,fold change,[12]; [18],0.868
same,cell count,[12]; [19],8920
same,cell count,[12]; [20],9390
same,remaining NAD,[14],10 nM (inactive)
CC(C)CCCC(C)N (centres undefined),parasite load remaining,[2],30.8% (inactive)
same,viability,[2],90%
same,nuclear beta-catenin stimulation,[3]; at 10 µM,3.1% (inactive)
same,nuclear beta-catenin stimulation,"[3]; stimulation, at 2 µM",2%
same,insulin secretion stimulation,[4],4.9% (inactive)
same,viability decrease,[5],2% (inactive)
same,tube area decrease,[6],-9.7% (inactive)
same,GLP1 secretion stimulation,[7],0% (inactive)
same,inhibition of viability,[8],-7.6% (inactive)
same,viability decrease (inhibition),[9],-47.3% (active)
same,viability decrease (inhibition),[10],-8.6% (active)
same,red/green cell ratio (normalised),[11],1.15 (inactive)
same,normalised cell number,[11]; [15],0.96
same,normalised cell number,[11]; [16],1.1
same,fold change,[12]; [17],0.884 (inactive)
same,fold change,[12]; [18],1.92
same,cell count,[12]; [19],11300
same,cell count,[12]; [20],12800
same,remaining NAD,[14],10 nM (inactive)
